# In ChEMBL document CHEMBL4513216, “Probing the Open Global Health Chemical Diversity Library for Multistage-Active Starting Points for Next-Generation Antimalarials” (ACS Infect Dis, 2020):
# Out of some 68,000 compounds screened, about 2,700 (4%) showed an effect of 50% or more. The entries come from a sample that favours strong results as a whole.
# System: Plasmodium berghei
# Test: Screen against P. berghei liver stage (PbLuc), transformed with Luciferase, at 2uM
# Format: functional, HepG2
# Settings: tested at 2 uM
row,Structure (SMILES),INHIBITION [%]
1,CC(C)CN1CCN(C(=O)c2[nH]nnc2Nc2ccccc2F)CC1,-19.92
2,CC(C)N1CCC2(CC1)CN(C)C(=O)C[C@H]2C(F)(F)F,-24.39
3,COCCCNC(=O)CN(C)C(C)c1nc(C)no1 (configuration not stated),35.5
4,CC(NC(=O)N1CCc2sccc2C1)c1nncn1C (configuration not stated),64.21
5,Cc1ccccc1-c1noc(CNc2ccc(F)cc2OCCO)n1,20.77
6,Cc1nc(-c2cc(F)c3c(c2)CC(CN)O3)c[nH]1 (configuration not stated),33.9
7,COCc1n[nH]c2c1CN(Cc1cccs1)C2,56.21
8,CN(Cc1ccccc1)CC(O)Cn1cnc2cc(F)ccc2c1=O (configuration not stated),-75.13
9,Cc1ccc2cc(C3(O)CCN(C)CC3)ccc2n1,8.88
10,CC(C)(C(=O)NCC(=O)NCc1ccccc1)c1ccccc1F,-3.22
11,OC(CN1CCOCC1)c1ccc(Br)cc1 (configuration not stated),36.23
12,Cc1ncc(CNCCO)c2cc(C(=O)c3ccc(Br)cc3)oc12,29.19
13,O=C(CCNC(=O)C1CCCC1)NCc1ccccc1Cn1cncn1,-14.17
14,COCC(=O)N1CCCC2(CCN(c3ccsc3)C2=O)C1 (configuration not stated),-68.7
15,O=C(O)c1ccc2ccc(N3CCN(CC4CC4)CC3)n2c1,57.95
16,Cc1ccc(N2C(=O)N[C@@H]3CCN(C(=O)C4CC4)[C@@H]3C2=O)cc1,56.76
17,Cc1ncccc1OC1(C(=O)NCCc2ccccn2)CCNCC1,17.94
18,Cc1ccc(-c2cc(N)c(=O)n(C(C)C(=O)NCC3CCCCC3)n2)s1 (configuration not stated),-1.07
19,NC(=O)CN1CCCC1c1csc(Nc2cnccn2)n1 (configuration not stated),-20.73
20,CC(C)S(=O)(=O)N1CCCC(c2cccc(C(=O)O)c2)C1 (configuration not stated),49.88
21,CNC(=O)[C@@H]1[C@@H](c2ccccc2)CN2CCN(Cc3ccco3)C[C@H]12,-0.14
22,CC(C)N1CCc2c(CN(C)Cc3ccco3)cncc2C1,16.48
23,COc1cccc(CN(C)Cc2cc(C#N)ccc2F)c1OC,56.49

row,Structure (SMILES),INHIBITION [%]
1,CC(C)(C)c1n[nH]cc1CNC1CCC(OCC(F)(F)F)CC1 (configuration not stated),-8.63
2,Cc1ccc(-c2nc(CN3CCOC(Cn4cccn4)C3)co2)cc1 (configuration not stated),1.02
3,CC(=O)c1cc(CC(=O)NCc2cccc(F)c2F)cs1,36.26
4,CCc1nnc2n1CCN(C(=O)CN(CC)CC)C2,58.05
5,Cc1nc(C)n(CC2CCCCN2CC(=O)Nc2cccnc2)n1 (configuration not stated),-12.75
6,COc1ccc(-c2cc3cccn(CC(=O)N4CCOCC4)c-3n2)cc1,-16.87
7,Cc1nn(-c2ccccc2)cc1C(=O)N1CCCC(n2cccn2)C1 (configuration not stated),11.1
8,Cc1nc(CN2CCO[C@H]3[C@@H](Oc4ccccn4)CC[C@@H]32)cs1,27.9
9,O=S(=O)(NCC1(c2cccs2)CCOCC1)c1ccc2c(c1)OCCO2,-12.08
10,O=C(NCc1cccnc1N1CCCC(O)C1)c1ccc2[nH]nnc2c1 (configuration not stated),33.13
11,Cc1nc(C)c(C(=O)N2CCCC(c3cnccn3)C2)s1 (configuration not stated),38.65
12,CS(=O)(=O)N1CCC2(CC1)CC(NCc1ccco1)c1ccccc12 (configuration not stated),-9.53
13,Fc1cccc(C2CCCCN2Cc2nc(-c3cnccn3)no2)c1 (configuration not stated),58.69
14,NS(=O)(=O)N1CCc2ccc(NC(=O)Cc3ccc(F)cc3)cc21,1.22
15,CC(C)CNC(=O)c1cccc(CN2CCc3c(ncn3C)C2)c1,21.43
16,COCC(O)CN1CCC(NC(=O)c2cccc(C)c2)CC1 (configuration not stated),2.32
17,O=S(=O)(c1ccc(Cl)s1)N1CCCn2ncnc21,-49.84
18,CN(C)C(=O)[C@H]1C[C@H]2OCC[C@H]2N(Cc2ccc(F)cc2)C1,35.38
19,Cc1cnn(CCC(=O)N2CCCN(c3ncccc3C#N)CC2)c1,-2.7
20,Cc1n[nH]c(C)c1NC(=O)CN1CCc2c(nc(C3CC3)n2C)C1,47.57
21,O=C(O)CN1CCC(F)(F)C2(CCN(c3ccccc3)C2)C1 (configuration not stated),-21.78
22,CC(C)(CNc1ccc2ccc(F)cc2n1)NS(C)(=O)=O,5.92
23,O=C(NC1CCCC1)O[C@H]1COCCN(c2nc3ccccc3o2)C1,52.91

row,Structure (SMILES),INHIBITION [%]
1,Cc1csc(N2CCCN(C(=O)c3c(C)oc(C)c3C)CC2)n1,-1.5
2,CCN(CC)C(=O)CCc1c(C)nc2cc(O)nn2c1C,18.97
3,CNC(=O)c1ccnc(CC2COc3c(cccc3OC)C2)c1 (configuration not stated),-12.13
4,CN(c1ccc(CNC(=O)c2ccc(O)nc2)cc1)C1CCCCC1,51.76
5,O=C(c1cccc(Cl)c1)N1CC[C@H]2[C@H]1CCN2CC1CCOCC1,49.03
6,Cc1ccccc1[C@@H]1CN(Cc2ccc(C(F)(F)F)nc2)C[C@H]1C(=O)O,67.28
7,O=C1NCCN1C1CCN(Cc2coc(-c3ccc(F)cc3)n2)CC1,17.31
8,Cn1nccc1C(=O)N1CCC(c2ncc(Cl)cc2S(C)(=O)=O)CC1,76.78
9,O=C(NCCOc1ccccc1)NCC(O)c1cccs1 (configuration not stated),-85.29
10,COc1cccc(Cn2c(C)c(C)oc2=O)c1OC,23.87
11,COc1ncnc(N(C)C)c1NC(=O)Cc1c[nH]c2ccc(F)cc12,62.92
12,COc1ccc(CNCc2ccnc(N3CCOCC3)c2)cc1OC,62.13
13,c1ccc(-c2nnc(N3CCCC4(CCOC4)C3)s2)cc1 (configuration not stated),-21.39
14,Cc1ccccc1C(=O)N1CCC2(CC1)CC(c1cnn(C)c1)CO2 (configuration not stated),42.27
15,CCOCCN1CCN(c2ccc(C#N)cn2)CC1,13.14
16,Nc1ncc(C(=O)N2CCC(O)(CO)CC2)c(-c2ccccc2)n1,32.04
17,COCCN1CCO[C@@H]2CN(C(=O)Cc3ccc(F)cc3)CC[C@@H]2C1,3.72
18,Cn1cc(CN2CCOC(c3cccc(-c4cccc(F)c4)n3)C2)cn1 (configuration not stated),53.16
19,CC(C)N1CCOC[C@H]1c1nc(-c2ccncc2)c[nH]1,54.56
20,Cc1cc2c(cc1Cl)C=CC1(CCN(CC(=O)N3CCCC3)CC1)O2,-28
21,CC(C)c1nn(C)c(N(C)C)c1CNCc1cccnc1N(C)C,39.54
